# Only some compounds are listed: those with a hit (about 2.7% of all), similar ones and a draw of the others.
# KKLEB cytotox: cytotoxicity in KKLEB CF airway cells, primary screen, cytotoxicity control for CF NF-kB inhibitor project, cell-based, uHTS, fluorescence assay plates | actives 0.36% (n = 360,000) | AID 602141, 2011 | activity change (cytotoxicity), % at 5 µM | KKLEB CF airway cells viability, ATPlite luminescence, overnight; stronger effect = lower value; cells stimulated with P. aeruginosa culture filtrate;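 active = corrected activity change at or below -50% at 5 µM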
# HIF-2a block: HIF-2a reporter inhibitors, primary screen, luminescence, 786-0 RCC cells; 786-0 RCC cells HIF-2a reporter, luciferase luminescence, overnight; inhibition, % at 18.8 µM; actives 0.72% (n = 360,000); AID 624352, 2012;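 active = inhibition of the luminescence signal of 40% or more relative to plate controls, in a single-dose primary screen at 18.75 µM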
# TRPM1 prom inh: inhibitors of MITF-dependent TRPM1 promoter reporter, primary screen, cell-based, SK-MEL-5, single point, luciferase; SK-MEL-5 TRPM1 promoter luciferase, 24 h; inhibition, % at 12.5 µM; actives 0.83% (n = 330,000); AID 488899, 2010;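 active = mean inhibition across replicates of 60% or more, whatever share of single replicates reaches that level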
# CF NFkB block: inhibitors of PAF-induced NF-kB signaling, primary screen, cell-based, GFP fluorescence, uHTS | KKLEB NF-kB-GFP reporter, GFP fluorescence overnight | inhibition, % at 5 µM | actives 0.86% (n = 360,000);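 active = at least 50% inhibition at 5 µM, scaled per plate between neutral and stimulator controls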;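 note: PAF is a Pseudomonas aeruginosa culture filtrate used as stimulus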
# Peg3 promoter: Peg3 promoter-driven luciferase inhibitors, primary screen, cell-based, HeLa, luciferase luminescence. inhibition, % at 20 µM. actives 1.7% (n = 360,000). HeLa PEG-Prom luciferase reporter, overnight;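 active = inhibition of at least 50% at 20 µM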
# Shn3 3UTR inh: reduction of Shn3 3'UTR firefly luciferase signal, primary screen, Schnurri-3 inhibitor project, cell-based, Clone20 osteoblasts, set 2; Clone20 osteoblast Shn3 3'UTR firefly luciferase, 24 h; inhibition, % at 12.5 µM; actives 0.52% (n = 360,000);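 active = mean inhibition of at least 75% with every replicate also reaching 75%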
# A number is an active result; . = inactive; / = no result shown.
SMILES,KKLEB cytotox,HIF-2a block,TRPM1 prom inh,CF NFkB block,Peg3 promoter,Shn3 3UTR inh
Cc1ccc(/C=C2\C(=O)NC(=S)N(c3ccccc3F)C2=O)s1,.,95.2,/,84.1,107.8,.
CCN(CC)Cc1c[nH]c2ccccc12,.,.,.,.,.,.
CC(=NNC(=S)N1CC2CCC(CC2)C1)c1nccs1,.,.,.,67.1,.,93.0
c1ccc2c(c1)CSc1ccccc1C2C1=NCCN1 (configuration not stated),.,.,.,.,.,.
S=C(NCCc1ccccc1)N1Cc2cc(Br)ccc2-n2nncc2C1,.,.,/,.,.,.
CCOc1cc(CNCCc2c[nH]c3ccccc23)cc(Cl)c1OCC,.,.,.,.,95,.
Fc1cccc(-c2ccc3c(c2)CNCc2cnnn2-3)c1,.,.,/,.,.,.
CCn1c(O)c(C=NCCN2CCOCC2)c(=O)n(CC)c1=S,.,.,.,54,.,.
O=[N+]([O-])/C=C/c1c(Cl)cccc1Cl,.,.,111,57,92,.
COC(=O)C1=C(c2ccc(OCc3ccccc3)cc2)C[C@@H]2CC[C@H]1N2C(=O)NC1CCN(Cc2ccccc2)CC1,.,.,.,.,86,.
c1cc2c(cc1-c1ccc3c(c1)OCO3)CNCc1cnnn1-2,.,.,/,.,.,.
Cc1cc(C)c(C)c(C(O)(C(=O)O)c2ccccc2)c1C (configuration not stated),.,.,.,.,.,.
C[N+](C)(C)CC1CCCC(C[N+](C)(C)C)C1=O (configuration not stated),.,.,.,.,83,.
COC(=O)C1=C(c2ccc(OCc3ccccc3)cc2)C[C@@H]2CC[C@H]1N2C(=O)NCCN1CCOCC1,.,.,.,.,.,.
COc1cc(C(=O)N/N=C/C23CC[C@@H](O)CC2(O)CC[C@@H]2[C@@H]3CCC3(C)C(C4=CC(=O)OC4)CCC23O)ccc1O (some centres not stated),.,.,.,.,.,.
COc1ccc(NC(=S)N2Cc3ccccc3-n3nncc3C2)c(OC)c1,.,.,/,.,.,.
COc1ccc(-n2nnnc2C(c2ccccc2OC(F)(F)F)N2CCC3(CC2)C(=O)NCN3c2ccccc2)cc1 (configuration not stated),.,.,/,.,57,.
CC12CCC3c4ccc(OC(=O)N(CCCl)CCCl)cc4CCC3C1CCC2O (configuration not stated),.,.,.,.,.,.
CC(C)C[C@@H]1COc2cc(N3CCN(C)CC3)ccc2S(=O)(=O)N1,/,.,/,/,/,/
CC(=O)OC1C(=O)OCC23CCC4(C)OC4C2OC2CC(OC(=O)C=CC=CC(=O)OCCC1C)C3(C)C21CO1 (configuration not stated),-55,72,83,93,100,94
CCOP(=O)(CCP(=O)(OCC)OCC)OCC.C[CH2][Sn]([Cl])([Cl])[CH2]C,.,.,85,53,.,.
COC(/C(C)=C/C=C/C(C)=C/c1coc(C)n1)C(C)C1CC(O)C2(C)OC2C=CC(C)C2CC(CC(=O)O2)CC2OC2C(=O)O1 (configuration not stated),.,.,65,.,.,.
COC(=O)c1nc(-c2ccc3c(n2)C(=O)C(N)=C(OC)C3=O)c(N)c(-c2ccc(OC)c(OC)c2O)c1C,.,.,100,89,53,.
Cc1ccc(/C=C2\C(=O)NC(=S)N(c3ccc(F)cc3)C2=O)s1,.,.,.,.,107.0,.
COc1ccc(OC(=O)N(C)C[C@@H]2OCc3cnnn3CCCC(=O)N([C@@H](C)CO)C[C@@H]2C)cc1,.,.,/,.,.,.
C=CCN1C(=O)/C(=C/c2cccs2)C(=O)NC1=S,.,43,.,.,51,.
O=C1NCN(c2ccccc2)C12CCN(C(CCc1ccccc1)c1nnnn1C1CCCC1)CC2 (configuration not stated),.,.,/,.,.,.
